# Assay outcomes: PubChem BioAssay, National Center for Advancing Translational Sciences (NCATS)
# ELG1 DNA repair: ELG1-dependent DNA repair inhibition | HEK293T ELG1-luciferase reporter, luminescence, 16 h; DNA damage induced by 5-fluorouridine | Potency, µM (titrated, usually from 46.1 µM), inactives show top-dose activity change, negative = inhibition, most hits filed as inhibitors | actives 2.3% (n = 330,000) | AID 504467; also: potency is read from the fitted curve at half-maximal effect; nearly all actives have a fitted effect of over 55% in size
#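 Quantitative HTS, concentration-response format. 2,000 cells/well co-treated with 5-fluorouridine and compound, 16 hr in 5% CO2 at 37 °C; ONE-Glo luminescence read after 30 min.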
# DT40 TDP1 no CPT: qHTS for Inhibitors of human tyrosyl-DNA phosphodiesterase 1 (TDP1): qHTS in cells in absence of CPT; DT40 Tdp1-/- hTDP1 cells, no CPT, ATP luminescence, 48 h; Potency, µM (top dose mostly 46.2 µM), inactives show top-dose activity change, negative = growth inhibition, usual class: inhibitors; actives 15% (n = 420,000); also: potency is read from the fitted curve at half-maximal effect; nearly all actives have a fitted effect of over 55% in size
#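 Seeded 400 DT40-hTDP1 cells/well (vehicle DMSO, no 20 nM CPT); pinned compounds; ≥48 hr at 37 °C; CellTiter-Glo luminescence as viability measure.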
# TDP1 inh: blocks human tyrosyl-DNA phosphodiesterase 1 | Potency, µM (top dose mostly 130 µM), for inactives: top-dose activity change, negative = inhibition, most hits filed as inhibitors | recombinant TDP1, AlphaScreen DNA substrate cleavage | Q9NUW8 | actives 0.28% (n = 350,000); also: potency is read from the fitted curve at half-maximal effect; nearly all actives have a fitted effect of over 40% in size
# Target sequence (Q9NUW8 whole entry, looked up): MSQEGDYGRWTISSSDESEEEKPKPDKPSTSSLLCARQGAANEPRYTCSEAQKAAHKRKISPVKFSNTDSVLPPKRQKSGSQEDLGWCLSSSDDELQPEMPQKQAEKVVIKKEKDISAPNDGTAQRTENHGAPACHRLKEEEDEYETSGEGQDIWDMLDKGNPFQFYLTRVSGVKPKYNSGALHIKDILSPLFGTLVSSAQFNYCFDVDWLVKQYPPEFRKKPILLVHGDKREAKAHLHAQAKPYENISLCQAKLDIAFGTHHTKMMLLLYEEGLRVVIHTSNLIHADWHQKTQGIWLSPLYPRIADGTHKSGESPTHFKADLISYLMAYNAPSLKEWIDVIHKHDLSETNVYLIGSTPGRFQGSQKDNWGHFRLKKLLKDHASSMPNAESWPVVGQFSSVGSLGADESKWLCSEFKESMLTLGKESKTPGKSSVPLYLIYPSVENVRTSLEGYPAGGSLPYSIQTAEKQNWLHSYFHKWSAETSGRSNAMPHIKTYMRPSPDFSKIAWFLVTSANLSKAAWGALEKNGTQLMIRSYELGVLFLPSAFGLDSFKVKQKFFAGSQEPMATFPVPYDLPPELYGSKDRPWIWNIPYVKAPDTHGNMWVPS
#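 Here, a 5' biotin and 3' phosphotyrosine-FITC DNA oligonucleotide reports Tdp1 activity: intact substrate bridges AlphaScreen beads, while cleavage leaves a 3' phosphate and drops signal. All incubations at room temperature.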
# IL1B secr inh: blocks inflammasome-driven IL-1 beta release. THP-1 LPS/ATP IL-1B secretion, AlphaLISA, 16 h; active compounds read low. activity change, % at 57.5 µM. actives 4.7% (n = 360,000); in the data active = activity change below about -50%; inconclusive = mostly about -30% to -49%
#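 THP-1 cells pretreated 1 hr with compounds (up to 57.5 uM final), then stimulated with LPS (250 ng/mL final) plus ATP (1.25 mM final); secreted IL-1B measured by AlphaLISA after 16 hr, decreased signal indicating inhibition.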
# Giardia kill: kills Giardia lamblia; Giardia lamblia trophozoite viability; activity change, % at 7.66 µM, hits read low; actives 0.15% (n = 340,000); in the data active = activity change below about -80%; inconclusive = between about -30% and that limit;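 also: parasites exposed to compound for two days anaerobically before the ATP read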
#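 Each well holds 100 Giardia trophozoites and compound. After two days (48 hrs) at 37 deg C in anaerobic conditions, ATP is quantified by luminescence.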
# TDP1 cell CPT: DT40-hTDP1 cell growth loss with CPT. chicken DT40 Tdp1-/-;hTDP1 cells + 20 nM CPT, ATP luminescence, 48 h. Potency, µM (titrated, usually from 46.2 µM), for inactives: top-dose activity change, negative = growth inhibition, hits mostly inhibitors. actives 12% (n = 420,000). AID 686979; also: potency is read from the fitted curve at half-maximal effect; nearly all actives have a fitted effect of over 55% in size
#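 Chicken DT40 Tdp1-/- cells complemented with human TDP1, 400 cells/well, exposed to compounds plus 20 nM camptothecin for at least 48 h at 37 C; viability read as ATP content by CellTiter-Glo luminescence.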
# * = called active by the depositor; i = inactive; ? = inconclusive; · = no result shown; [ ] = dose if it differs, or a comment. Compounds with a hit are over-represented: about 19% of the library has one in this group of screens. Unless noted, calls follow the shape of the dose curve; as a rule, active = well fitted curve in the direction sought with a large enough effect; inconclusive = small, poorly fitted or top-dose-only effect, or another doubt; inactive = no such curve, though single readings can be large; an effect the other way counts as inactive or inconclusive. % is scaled to controls: 0 for no effect and ±100 for the full control effect.
SMILES,ELG1 DNA repair,DT40 TDP1 no CPT,TDP1 inh,IL1B secr inh,Giardia kill,TDP1 cell CPT
OCCC1CN(Cc2cnc(-c3ccc(Cl)cc3)nc2)CCN1C1CCCCC1 (stereo not given),?,21µM*,0%,·,?,?
COC(=O)c1ccc(CSc2nc3ccccc3[nH]2)o1,0%,-8%,4%,6,1,-24%
COc1ccc([C@H]2CC(=O)C=C(c3ccc(SC)cc3)C2)cc1OC,?,15µM*,4%,-13,0,9.2µM*
Cc1ccc(NC(=O)Cn2c(=O)c3ccc(Cl)cc3n3nncc23)cc1,·,4%,1%,·,·,3%
CCS(=O)(=O)N1CCc2cc(C(=O)NCc3ccccc3Cl)ccc21,·,?,11%,·,·,?
CCCCCCCC/C=C\CCCCCCCC(N)=O,·,1%[4.12 µM],7%,·,·,5%[4.12 µM]
O=C1CC(SCc2nc3ccccc3[nH]2)C(=O)N1c1ccc(F)cc1 (stereo not given),0%,18µM*,11%,17,-1,?
O=C(NCc1ccc2c(c1)OCO2)c1c(F)c(F)c(F)c(F)c1F,-1%,4%,0%,-65*,28,-9%
CCN(Cc1ccccc1)S(=O)(=O)c1ccc(C(=O)N(CCCN(C)C)c2nc3cc4c(cc3s2)OCCO4)cc1,-11%,?,·,-95*,3,?
O=C(Nc1cccc(OC(F)(F)F)c1)C1Cc2c(-c3ccco3)ccnc2O1 (stereo not given),·,18µM*,·,-21,·,?
CCC(C)(C)N1CC(=O)N(Cc2ccccc2)C(c2ccc(OC)cc2)C1=O (stereo not given),-1%,18µM*,4%,-8,-3,9.2µM*
CCC1=C(c2ccc(C)cc2)S(=O)(=O)N=C1N1CCC(C(=O)NCCc2cccc(OC)c2)CC1,·,?,3%,·,·,?
CC1(C)N=C(N)N=C(N)N1c1ccc(OCCCOc2ccccc2)c(Cl)c1,2.6µM*,2.3µM*,7%,?,14,1.8µM*
CCc1ccc2nc(N3CCN(C(=O)c4ccccc4)CC3)sc2c1,·,?,5%,·,·,?
O=C(Nn1cnnc1)c1ccc(Cl)c(Cl)c1,4%,-9%,·,-4,14,-17%
O=C(NCc1ccc2c(c1)OCO2)c1cc(-c2ccccn2)nc2ccccc12,?,?,3%,-82*,5,-28%
COC(=O)c1cc2sccc2n1CC(=O)Nc1cc(Cl)ccc1OC,·,10µM*,-5%,·,·,12µM*
COc1cc2nc(C3CCC3)n(NC(=O)C3CCCC(OC)C3)c(=O)c2cc1OC (stereo not given),-2%,-20%,2%,-14,37,-33%
CC(Sc1n[nH]c(N)n1)C(=O)C12CC3CC(CC(C3)C1)C2 (stereo not given),0%,-24%,3%,-13,-15,-26%
CCN(C[C@H]1N[C@@](Cc2ccccc2)(C(=O)OC)[C@H]2C(=O)N(Cc3ccccc3)C(=O)[C@@H]12)S(=O)(=O)c1ccc(C)cc1,?,21µM*,0%,-25,3,16µM*
Cc1ccc(-c2cc(NC=O)c3ncc(-c4cnn(C)c4)n3c2)cc1,·,3.7µM*,·,-51*,·,4.1µM*
CC(C)(C)C(=O)Nc1ccccc1C(=O)NCc1cccnc1,2%,-14%,1%,22,-6,0%
Cc1ccc(C)c(C(=O)COC(=O)CCN2C(=O)C3C4CCC(C4)C3C2=O)c1 (stereo not given),-14%,5%,2%,4,-1,5%
Cc1ccc(NS(=O)(=O)c2ccc3[nH]c4c(c3c2)CCCC4)c(C)c1,·,?,7%,·,·,?
CCOC(=O)c1ccc(Nc2nc3nonc3nc2Nc2cccc(C)c2C)cc1,·,2.1µM*,9%,·,·,2.6µM*
SMILES,ELG1 DNA repair,DT40 TDP1 no CPT,TDP1 inh,IL1B secr inh,Giardia kill,TDP1 cell CPT
Cc1nn(-c2ccccn2)c(C)c1Oc1ccccc1O,-21%,-25%,-3%,33,-4,-4%
O=C(/C=C/c1c(F)cccc1Cl)N1CCOCC1,?,1%,0%,-4,5,7%
Cn1c(=O)n(-c2ccc(C(C)(C)C#N)cc2)c2c3cc(-c4cnc5ccccc5c4)ccc3ncc21,·,0.05µM*,·,·,·,0.25µM*
CCOC(=O)C1(Cc2cccc(OC)c2)CCN(Cc2cccc(OC)c2O)CC1,?,21µM*,7%,?,-5,23µM*
CCOc1ccc(NC(=O)[C@H]2O[C@@H]3OC(C)(C)O[C@@H]3[C@H]3OC(C)(C)O[C@H]32)cc1,·,?,3%,·,·,?
Cc1oc(-c2ccc(C(=O)NC(C)c3ccccc3)cc2)nc1CS(=O)(=O)c1ccccc1 (stereo not given),·,-11%,3%,·,·,-12%
Cc1ccc(CSc2nnc(-c3cccc(S(=O)(=O)N4CCOCC4)c3)n2CC(C)C)cc1,2%,8.2µM*,6%,?,9,13µM*
OC(COc1c(F)cc(Br)cc1F)CN1CCN(c2ccc(F)cc2)CC1 (stereo not given),-27%,18µM*,6%,-20,5,?
CC(NC(=S)Nc1ccc(Cl)cc1Cl)C(c1cccs1)N1CCCC1 (stereo not given),-11%,?,6%,-81*,-29,?
Cc1ccccc1C(C)NS(=O)(=O)c1ccc2c(c1)OCCO2 (stereo not given),-17%,?,0%,28,-25,?
O=C1c2ccccc2NC2CCCCC12 (stereo not given),?,23µM*,4%,16,-7,?
O=C(NC(=S)NNC(=O)c1ccccc1O)c1ccccc1,-25%,29µM*,·,47,-23,?
OC[C@H]1O[C@@H](c2nc(-c3cccc4ccccc34)no2)[C@H](O)[C@@H]1O,·,15µM*,·,-68*,·,?
CS(=O)(=O)c1ccc2nc(NC(=O)CC3CCCC3)sc2c1,?,13µM*,5%,-25,-14,?
COc1ccc(NC(=O)CCNC(=O)c2ccc([N+](=O)[O-])cc2)cc1S(=O)(=O)N1CCOCC1,?,-8%,6%,1,-5,-12%
Cc1cc(Cl)c2oc(C(=O)N(C)CCc3cnn(C)c3)c(C)c2c1,16%,-5%,3%,21,2,18µM*
O=C(Nc1ccc(N2CCN(C(=O)c3cccs3)CC2)cc1)c1ccc([N+](=O)[O-])o1,?,·,9%,·,·,·
